Reference: PubChem BioAssay (Tox21)
Values joined by “and” are separate entries in the source; they are usually repeats but may differ in a detail not shown here. Equal values may be shown once. Inconclusive results are not listed. A structure can be active in one record and inactive in another. Active and inactive are the calls of the source. Unless noted, calls come from the whole dose curve; as a rule, active = well fitted curve in the direction sought with a large enough effect in the repeat runs; inconclusive = weak or mixed curves; inactive = no such curve, though single readings can be large; an effect the other way counts as inactive or inconclusive.

How the values were obtained:
[1] = qHTS assay to identify small molecule antagonists of the estrogen receptor alpha (ER-alpha) signaling pathway using the BG1 cell line in the presence of 0.1 nM 17-beta-estradiol - cell viability counter screen (AID 1259241); note: nearly all actives have a fitted effect of over 40% in size; note: potency is the fitted concentration of half-maximal effect
Method in brief: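 Measures cytotoxicity alongside the ER-alpha antagonist readout: VM7Luc4E2 cells, charcoal-stripped serum, 0.1 nM 17beta-estradiol final, 22 hr compound incubation at 37C, CellTiter-Fluor fluorescence.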

[2] = qHTS assay to identify small molecule antagonists of the androgen receptor (AR) signaling pathway using the MDA cell line in the presence of 0.5 nM R1881 - cell viability counter screen (AID 1259242); note: nearly all actives have a fitted effect of over 45% in size; note: potency is the fitted concentration of half-maximal effect
Method in brief: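 Concentration-response screen of compounds for toxicity in MDA-kb2 reporter cells: 16 hr at 37C with 0.5 nM R1881, endpoint live-cell protease fluorescence measured in the reporter wells.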

[3] = target: Estrogen receptor (Homo sapiens) (UniProt P03372); experiment: qHTS assay to identify small molecule antagonists of the estrogen receptor alpha (ER-alpha) signaling pathway using the BG1 cell line in the presence of 0.1 nM 17-beta-estradiol (AID 1259244); note: nearly all actives have a fitted effect of over 50% in size; note: potency is the fitted concentration of half-maximal effect
Method in brief: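 Compounds were tested against 0.1 nM (final) 17beta-estradiol in VM7Luc4E2 cells, which express full-length ER-alpha and an ERE-luciferase reporter; luminescence was recorded following 22 h exposure.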

[4] = qHTS assay to identify small molecule phospholipidosis (PLD) inducers (AID 1259344; active = well fitted curve in the direction sought with a large enough effect; an effect the other way counts as inactive or inconclusive)
Method in brief: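 Read-out is LipidTOX Red fluorescence (ex 595/em 615) imaged in HepG2 cells after 24 h compound exposure at 37 C, with Hoechst nuclear counterstain (ex 352/em 461) allowing per-cell normalisation.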

[5] = qHTS assay to identify small molecule HDAC inhibitors (AID 1259364);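 note: wild-type HCT-116 cells with endogenous class I/II HDAC activity; top concentration of the series differs between compounds; nearly all actives have a fitted effect of over 45% in size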
Method in brief: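 Screening used wild-type human colon HCT-116 cells incubated overnight, dosed with compounds for 2 hours, and assayed with a homogeneous luminogenic HDAC I/II reagent for 30 minutes at room temperature.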

[6] = qHTS assay to identify small molecule HDAC inhibitors - cell viability counter screen (AID 1259365); note: series mostly up to about 92 µM; nearly all actives have a fitted effect of over 50% in size
Method in brief: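 Following a 2hr exposure of overnight-plated wild-type HCT-116 cells to DMSO-delivered compounds, CellTiter-Glo was added and luminescence recorded after 30min at room temperature.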

[7] = qHTS assay to identify small molecule agonists of the sonic hedgehog signaling (Shh) pathway - cell viability counter screen (AID 1259366); note: nearly all actives have a fitted effect of over 50% in size; note: potency is the fitted concentration of half-maximal effect
Method in brief: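 After a 4hr attachment at 37C, NIH/3T3 cells bearing an integrated Gli1-driven luciferase reporter were dosed with compounds. Treatment lasted 24hr, with the final hour including CellTiter-Fluor for a fluorescence viability measurement.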

[8] = qHTS assay to identify small molecule antagonists of the sonic hedgehog signaling (Shh) pathway - cell viability counter screen (AID 1259367); note: nearly all actives have a fitted effect of over 55% in size; note: potency is the fitted concentration of half-maximal effect
Method in brief: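 Fluorescence read-out (CellTiter-Fluor, 1 hr at 37C) taken after 23 hr compound treatment of 3T3 Gli1-Luc cells stimulated with conditioned medium. Cells were seeded at 2,000 per well and pre-incubated 4 hr.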

[9] = qHTS assay to identify small molecule agonists of the sonic hedgehog signaling (Shh) pathway (AID 1259368; calls by dose curve;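 note: NIH/3T3-derived 3T3Gli1-Luc cells carrying a stable Gli1-driven firefly luciferase reporter; series mostly up to about 92 µM; nearly all actives have a fitted effect of over 15% in size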)
Method in brief: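 Hedgehog pathway agonism scored by increased firefly luciferase luminescence in 3T3Gli1-Luc cells treated 24 hr at 37 C; detection used a 30 min room-temperature reagent incubation.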

[10] = target: Estrogen receptor beta (Homo sapiens) (UniProt Q92731); experiment: qHTS assay to identify small molecule agonists of the estrogen receptor beta (ER-beta) signaling pathway (AID 1259377; active = well fitted activation curve with a large enough effect in the signal ratio in the repeat runs, not every such curve was filed as active; the % refers to the signal ratio; note: potency is the fitted concentration of half-maximal effect)
Method in brief: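 In HEK293T cells bearing a UAS-beta-lactamase reporter under ER-beta control, DMSO-delivered compounds were incubated for 16 hr at 37C. Activity was detected as fluorescence 2 hours after LiveBLAzer B/G FRET substrate addition.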

[11] = qHTS assay to identify small molecule agonists of the androgen receptor (AR) signaling pathway in the presence of an antagonist - cell viability counter screen (AID 1259379); note: nearly all actives have a fitted effect of over 25% in size; note: potency is the fitted concentration of half-maximal effect;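 for activity change, negative = cytotoxicity: MDA-kb2 human breast cancer cells carrying an MMTV luciferase reporter; series mostly up to about 92 µM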
Method in brief: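 MDA-kb2 viability measured by CellTiter-Fluor fluorescence in the same wells as the luciferase signal; nilutamide 3.0uM final; 15-point compound titration; 16 hr at 37C.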

[12] = qHTS assay to identify small molecule agonists of the estrogen receptor beta (ER-beta) signaling pathway - cell viability counter screen (AID 1259380); note: nearly all actives have a fitted effect of over 30% in size; note: potency is the fitted concentration of half-maximal effect
Method in brief: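 Measured: luminescence from CellTiter-Glo after 30 min at room temperature, added to wells already read for the LiveBLAzer FRET reporter (2 hr substrate); ER-beta-UAS-bla HEK293T cells had 16 hr compound treatment at 37C, 5% CO2.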

[13] = target: Estrogen receptor (Homo sapiens) (UniProt P03372); experiment: qHTS assay to identify small molecule agonists of the estrogen receptor alpha (ER-alpha) signaling pathway in the presence of an antagonist (AID 1259383; calls by dose curve; note: nearly all actives have a fitted effect of over 15% in size; note: potency is the fitted concentration of half-maximal effect; for activation: top concentration of the series differs between compounds)
Method in brief: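 Quantitative HTS confirmation: compounds titrated at 15 concentrations onto estrogen-deprived VM7Luc4E2 cells carrying a four-ERE luciferase construct, with ICI-182,780 present at 10.0nM final. Signal is luminescence after 22hr exposure.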

[14] = qHTS assay to identify small molecule agonists or antagonists of the thyroid stimulating hormone receptor (TSHR) signaling pathway - wild type cell line counter screen (AID 1259384; calls by dose curve)
Method in brief: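 Wild-type Hek293 cells, 800/well, 18 h at 37C, then compound with Ro20-1724 for 30 min RT. cAMP by HTRF (cAMP-d2/anti-cAMP cryptate), 1 h RT, fluorescence read. 15 concentrations, triplicates.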

[15] = qHTS assay to identify small molecule antagonists of the sonic hedgehog signaling (Shh) pathway (AID 1259369; calls by dose curve; note: nearly all actives have a fitted effect of over 45% in size; note: potency is the fitted concentration of half-maximal effect)
Method in brief: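 NIH/3T3 stable Gli1-Luc clone, 2,000 cells/well, 4hr settle; cpd + conditioned medium 24hr; Luc reagent 30min RT; luminescence.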

[16] = target: Estrogen receptor beta (Homo sapiens) (UniProt Q92731); experiment: qHTS assay to identify small molecule antagonists of the estrogen receptor beta (ER-beta) signaling pathway (AID 1259378; active = well fitted inhibition curve with a large enough effect in the signal ratio in the repeat runs, not every such curve was filed as active; the % refers to the signal ratio; note: potency is the fitted concentration of half-maximal effect)
Method in brief: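 ER-beta-UAS-bla HEK293T cells in 2% charcoal-stripped FBS medium treated with compound plus 1nM final 17-beta-estradiol for 16 hr at 37C. Beta-lactamase reporter read by FRET substrate fluorescence after 2 hours at room temperature.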

[17] = qHTS assay to identify small molecule antagonists of the estrogen receptor beta (ER-beta) signaling pathway - cell viability counter screen (AID 1259382); note: nearly all actives have a fitted effect of over 55% in size; note: potency is the fitted concentration of half-maximal effect; for activity change, negative = cytotoxicity: series mostly up to about 92 µM
Method in brief: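 Readout: luminescence, CellTiter-Glo, same wells as bla assay. System: ER-beta-UAS-bla GripTite HEK293T, 2% charcoal-stripped FBS. Exposure: compounds plus 1nM 17-beta-estradiol, 16 hr, 37C.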

[18] = target: Thyrotropin receptor (Homo sapiens) (UniProt P16473); experiment: qHTS assay to identify small molecule antagonists of the thyroid stimulating hormone receptor (TSHR) signaling pathway (AID 1259385; calls by dose curve; note: nearly all actives have a fitted effect of over 20% in size; note: potency is the fitted concentration of half-maximal effect)
Method in brief: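 TSHR-HEK293 cells (800/well) plated 18 h, then compounds with Ro20-1724 and TSH at 1.5 ng/mL final, 30 min at room temperature. cAMP quantified by HTRF (cAMP-d2/anti-cAMP-cryptate, 1 h); 15 concentrations in triplicate.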

[19] = target: Androgen receptor (Homo sapiens) (UniProt P10275); experiment: qHTS assay to identify small molecule antagonists of the androgen receptor (AR) signaling pathway using the MDA cell line in the presence of 0.5 nM R1881 (AID 1259243); note: nearly all actives have a fitted effect of over 50% in size; note: potency is the fitted concentration of half-maximal effect
Method in brief: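 With R1881 held at 0.5 nM (final), compound effects on MMTV-luciferase expression in MDA-kb2 cells were scored by luminescence after a 16 hr, 37C incubation.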

[20] = target: Androgen receptor (Homo sapiens) (UniProt P10275); experiment: qHTS assay to identify small molecule agonists of the androgen receptor (AR) signaling pathway in the presence of an antagonist (AID 1259381; calls by dose curve; note: nearly all actives have a fitted effect of over 15% in size)
Method in brief: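 Luminescent ONE-Glo read, 30min at room temperature, follows 16hr compound exposure (15 concentrations) of MDA-kb2 cells at 37C, 0% CO2, with nilutamide added at 3.0uM final.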
% is set by controls: 0 for no effect and ±100 for the full control effect.

Estrogen receptor beta (Homo sapiens), sequence (Q92731 whole entry, looked up): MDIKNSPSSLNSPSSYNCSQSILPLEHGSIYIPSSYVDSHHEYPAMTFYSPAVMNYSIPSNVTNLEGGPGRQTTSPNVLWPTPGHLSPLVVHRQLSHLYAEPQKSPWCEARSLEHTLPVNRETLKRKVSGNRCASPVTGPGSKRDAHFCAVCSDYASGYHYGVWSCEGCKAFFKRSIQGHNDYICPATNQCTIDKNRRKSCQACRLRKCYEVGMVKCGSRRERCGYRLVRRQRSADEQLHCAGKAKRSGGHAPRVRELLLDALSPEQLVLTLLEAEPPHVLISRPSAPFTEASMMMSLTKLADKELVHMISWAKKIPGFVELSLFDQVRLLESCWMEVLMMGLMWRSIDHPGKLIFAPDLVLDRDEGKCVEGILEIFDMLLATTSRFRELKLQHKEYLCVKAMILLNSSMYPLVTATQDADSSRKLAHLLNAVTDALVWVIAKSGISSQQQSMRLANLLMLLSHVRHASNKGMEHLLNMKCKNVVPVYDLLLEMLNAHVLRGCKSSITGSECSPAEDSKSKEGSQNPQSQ
Androgen receptor (Homo sapiens), sequence (P10275 whole entry, looked up): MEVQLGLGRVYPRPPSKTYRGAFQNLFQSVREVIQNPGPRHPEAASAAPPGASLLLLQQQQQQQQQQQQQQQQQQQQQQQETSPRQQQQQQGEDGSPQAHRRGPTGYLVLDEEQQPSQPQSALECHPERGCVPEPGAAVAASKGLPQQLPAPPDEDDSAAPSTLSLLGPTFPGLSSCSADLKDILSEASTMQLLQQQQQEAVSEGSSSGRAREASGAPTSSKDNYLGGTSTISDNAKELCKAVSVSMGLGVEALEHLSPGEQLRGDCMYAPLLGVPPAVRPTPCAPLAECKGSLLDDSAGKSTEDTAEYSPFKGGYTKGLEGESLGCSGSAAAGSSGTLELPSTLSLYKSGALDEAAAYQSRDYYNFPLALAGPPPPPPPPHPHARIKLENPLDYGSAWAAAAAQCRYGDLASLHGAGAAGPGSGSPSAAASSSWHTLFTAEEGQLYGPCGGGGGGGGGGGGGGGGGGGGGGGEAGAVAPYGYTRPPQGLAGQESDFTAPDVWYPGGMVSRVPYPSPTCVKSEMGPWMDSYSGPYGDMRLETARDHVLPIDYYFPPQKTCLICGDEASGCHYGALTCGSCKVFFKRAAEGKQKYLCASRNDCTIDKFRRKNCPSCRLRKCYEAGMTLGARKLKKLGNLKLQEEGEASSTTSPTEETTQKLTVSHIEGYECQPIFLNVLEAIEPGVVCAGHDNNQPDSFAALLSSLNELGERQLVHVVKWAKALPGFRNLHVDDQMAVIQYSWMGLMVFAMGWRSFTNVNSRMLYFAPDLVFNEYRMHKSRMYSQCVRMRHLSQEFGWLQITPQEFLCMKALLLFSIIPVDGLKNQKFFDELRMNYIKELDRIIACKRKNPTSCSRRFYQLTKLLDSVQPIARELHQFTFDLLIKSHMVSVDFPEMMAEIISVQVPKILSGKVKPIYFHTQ
Estrogen receptor (Homo sapiens), sequence (P03372 whole entry, looked up): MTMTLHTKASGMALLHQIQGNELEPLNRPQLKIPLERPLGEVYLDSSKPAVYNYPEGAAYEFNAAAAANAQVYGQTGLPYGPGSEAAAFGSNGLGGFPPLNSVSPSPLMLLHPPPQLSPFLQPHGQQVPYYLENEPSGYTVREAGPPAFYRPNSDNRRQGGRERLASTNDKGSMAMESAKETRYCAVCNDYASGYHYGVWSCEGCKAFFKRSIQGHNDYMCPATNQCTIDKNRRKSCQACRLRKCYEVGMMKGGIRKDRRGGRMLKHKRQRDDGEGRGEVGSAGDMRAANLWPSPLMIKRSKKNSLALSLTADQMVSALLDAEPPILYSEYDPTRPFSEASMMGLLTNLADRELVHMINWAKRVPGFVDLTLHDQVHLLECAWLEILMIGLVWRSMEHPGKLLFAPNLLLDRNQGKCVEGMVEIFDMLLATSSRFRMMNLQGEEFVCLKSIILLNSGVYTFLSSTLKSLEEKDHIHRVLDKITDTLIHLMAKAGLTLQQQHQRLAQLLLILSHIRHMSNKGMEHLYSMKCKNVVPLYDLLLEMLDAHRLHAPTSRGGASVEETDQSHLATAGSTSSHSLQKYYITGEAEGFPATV
Thyrotropin receptor (Homo sapiens), sequence (P16473 whole entry, looked up): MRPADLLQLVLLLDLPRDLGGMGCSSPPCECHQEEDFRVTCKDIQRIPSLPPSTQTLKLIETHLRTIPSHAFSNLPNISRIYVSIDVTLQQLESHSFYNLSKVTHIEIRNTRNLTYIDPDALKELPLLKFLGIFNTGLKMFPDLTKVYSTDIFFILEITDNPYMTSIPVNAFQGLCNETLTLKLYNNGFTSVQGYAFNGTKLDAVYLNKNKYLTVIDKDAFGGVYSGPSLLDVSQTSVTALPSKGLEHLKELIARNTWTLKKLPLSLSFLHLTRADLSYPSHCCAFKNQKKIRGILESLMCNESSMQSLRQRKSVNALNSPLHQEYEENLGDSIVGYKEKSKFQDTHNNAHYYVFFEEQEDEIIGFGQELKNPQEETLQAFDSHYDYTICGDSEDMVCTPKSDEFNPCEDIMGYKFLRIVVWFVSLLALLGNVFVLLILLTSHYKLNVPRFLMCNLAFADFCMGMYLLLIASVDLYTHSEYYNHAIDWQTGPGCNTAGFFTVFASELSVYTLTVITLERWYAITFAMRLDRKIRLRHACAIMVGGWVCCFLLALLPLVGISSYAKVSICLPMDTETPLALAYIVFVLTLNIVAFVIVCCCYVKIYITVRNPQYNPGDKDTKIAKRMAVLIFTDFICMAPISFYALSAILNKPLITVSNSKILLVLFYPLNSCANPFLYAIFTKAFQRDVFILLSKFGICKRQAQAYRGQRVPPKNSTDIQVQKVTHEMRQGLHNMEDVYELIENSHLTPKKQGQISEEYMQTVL

N/C(=N\N=C\c1ccc(Cl)cc1)N/N=C/c1ccc(Cl)cc1
active: Potency [11] 29.8 µM | Potency [12] 29.8 µM
inactive: Potency [1] | Potency [2] | Potency [3] | Potency [4] | Potency [5] | Potency [6] | Potency [7] | Potency [8] | Potency [9] | Potency [10] | Potency [13] | outcome [14]

CC(C)(C)C(=O)OCOC(=O)[C@@H]1N2C(=O)[C@@H](NC(=O)[C@H](N)c3ccccc3)[C@H]2SC1(C)C
inactive: Potency [1] | Potency [2] | Potency [3] | Potency [4] | Potency [5] | Potency [6] | Potency [7] | Potency [8] | Potency [9] | Potency [15] | Potency [10] | Potency [16] | Potency [11] | Potency [12] | Potency [17] | Potency [13] | outcome [14] | Potency [18]

COC(=O)C1=C(C)NC(C)=C(C(=O)OCC(C)C)C1c1ccccc1[N+](=O)[O-] (centres undefined)
inactive: Potency [1] | Potency [2] | Potency [4] | Potency [5] | Potency [6] | Potency [9] | Potency [11] | Potency [13] | Potency [18]
48.6 µM (active) and inactive: Potency [3]
active: Potency [7] 30.6 µM | Potency [8] 61.1 µM | Potency [15] 12.2 µM

Nc1ccc(N)c2ccccc12
active: Potency [1] 19.3 µM | Potency [2] 61.1 µM | Potency [19] 19.3 µM | Potency [3] 12.2 µM | Potency [7] 61.1 µM | Potency [8] 61.1 µM | Potency [15] 12.2 µM | Potency [11] 61.1 µM | Potency [17] 27.3 µM
inactive: Potency [5] | Potency [9] | Potency [20] | Potency [13] | outcome [14]

CCCCN1CCCC[C@H]1C(=O)Nc1c(C)cccc1C
inactive: Potency [1] | Potency [2] | Potency [19] | Potency [3] | Potency [4] | Potency [5] | Potency [6] | Potency [7] | Potency [8] | Potency [9] | Potency [15] | Potency [10] | Potency [11] | Potency [12] | Potency [20] | Potency [17] | Potency [13] | outcome [14] | Potency [18]

CCCCCCCCCCCCCC[P+](CCCC)(CCCC)CCCC (tested in a mixture with another compound)
inactive: Potency [1] | Potency [5] | Potency [9] | Potency [13]
active: Potency [2] 19.4 µM | Potency [19] 1.94 µM | Potency [3] 1.73 µM | Potency [7] 27.5 µM | Potency [8] 61.5 µM | Potency [15] 0.138 µM | Potency [11] 7.74 µM | Potency [12] 19.4 µM | Potency [17] 27.5 µM | Potency [18] 69 µM

Oc1cccc(-c2c3nc(c(-c4cccc(O)c4)c4ccc([nH]4)c(-c4cccc(O)c4)c4nc(c(-c5cccc(O)c5)c5ccc2[nH]5)CC4)C=C3)c1
active: Potency [1] 3.35 µM | Potency [2] 7.5 µM | Potency [19] 29.8 µM | Potency [7] 13.3 µM | Potency [8] 13.3 µM | Potency [15] 16.8 µM | Potency [16] 26.6 µM | Potency [11] 8.41 µM | Potency [12] 8.41 µM | Potency [17] 21.1 µM
inactive: Potency [4] | Potency [9] | Potency [20] | Potency [13] | outcome [14]

CCCCN(CCCC)c1ccc(C(=O)c2ccccc2C(=O)O)c(O)c1
inactive: Potency [1] | Potency [2] | Potency [19] | Potency [5] | Potency [7] | Potency [8] | Potency [9] | Potency [15] | Potency [11] | Potency [20] | outcome [14] | Potency [18]
active: Potency [12] 15.5 µM

CSc1ccc(/C=C2/C(C)=C(CC(=O)O)c3cc(F)ccc32)cc1
inactive: Potency [1] | Potency [2] | Potency [3] | Potency [4] | Potency [5] | Potency [6] | Potency [7] | Potency [8] | Potency [9] | Potency [15] | Potency [11] | Potency [13] | outcome [14] | Potency [18]
active: Potency [12] 10.6 µM

C[n+]1cc2c3c(ccc2c2ccc4cc5c(cc4c21)OCO5)OCO3
active: Potency [1] 13 µM | Potency [2] 10.3 µM | Potency [19] 7.3 µM | Potency [7] 1.64 µM | Potency [8] 2.91 µM | Potency [11] 11.6 µM | Potency [12] 2.59 µM | Potency [17] 3.66 µM
inactive: activity change, negative = inhibition [3] -84.3% [at 19 µM] | Potency [4] | activity change, negative = inhibition [5] -20.3% [at 19 µM] | activity change, negative = cytotoxicity [6] 25% [at 19 µM] | activity change [9] -5.86% [at 18.9 µM, stronger effect = higher value] | activation [20] -10.3% [at 19 µM] | cAMP activity change [14] 4.72% [at 18.9 µM]

O=C(c1ccc(O)cc1O)c1ccc(O)cc1O
inactive: Potency [1] | Potency [2] | Potency [3] | Potency [7] | Potency [9] | Potency [11] | Potency [12] | Potency [17] | outcome [14] | Potency [18]
active: Potency [19] 3.07 µM and 3.06 µM | Potency [15] 17.2 µM and 24.3 µM | Potency [10] 8.64 µM and 7.7 µM | Potency [13] 9.7 µM and 7.7 µM

NC(=O)NS(=O)(=O)c1ccc(N)cc1
inactive: Potency [1] | Potency [2] | Potency [3] | Potency [4] | Potency [5] | Potency [6] | Potency [7] | Potency [8] | Potency [9] | Potency [15] | Potency [10] | Potency [16] | Potency [11] | Potency [12] | Potency [17] | Potency [13] | outcome [14] | Potency [18]

CC(C)=CCOc1ccc(/C=C/C(=O)c2ccc(OCC=C(C)C)cc2OCC(=O)O)cc1
inactive: Potency [1] | Potency [2] | Potency [19] | Potency [3] | Potency [4] | Potency [5] | Potency [6] | Potency [7] | Potency [8] | Potency [9] | Potency [15] | Potency [11] | Potency [20] | Potency [13] | outcome [14] | Potency [18]
active: Potency [12] 5.96 µM

Cc1c(C)c2c(c(C)c1O)CCC(C)(COc1ccc(CC3SC(=O)NC3=O)cc1)O2 (centres undefined)
active: Potency [15] 54.5 µM
inactive: Potency [1] | Potency [2] | Potency [5] | Potency [6] | Potency [7] | Potency [8] | Potency [9] | Potency [11] | Potency [20] | Potency [17] | Potency [13] | outcome [14] | Potency [18]
54.5 µM (active) and inactive: Potency [19]
